Shown are actives, neighbours in structure and some others; about 5.2% of the full set was active somewhere.
Sfp PPTase inh: inhibitors of Bacillus subtilis Sfp phosphopantetheinyl transferase | AID 1490 | actives 3.5% (n = 310,000) | Biochemical Sfp PPTase activity, qHTS | Potency, µM, for the others: largest response in the series, negative = inhibition, usual class: inhibitors;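 note: the enzyme is Sfp with the accession as filed and its product quenches rhodamine fluorescence; 0% = enzyme reaction without inhibitor and -100% = no enzyme wells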
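Compounds were incubated with enzyme (final 15 nM) for 15 min at room temperature before substrate addition started the reaction. Fluorescence at 525 nm excitation, 598 nm emission was recorded immediately and after 30 minutes.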
TrxR1 inh: inhibitors of rat thioredoxin reductase 1; O89049; recombinant rTrxR1, NADPH fluorescence consumption, selenite substrate; Potency, µM (series often up to 114 µM), inactives show at the top dose activity change, negative = inhibition, most hits filed as inhibitors; actives 1% (n = 390,000); AID 588453; note: nearly all actives have a fitted effect of over 65% in size
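Rat TrxR1 (90 nM in the dispensed reagent) was pre-reduced with 400 uM NADPH for 5 min at room temperature, then incubated with compound for 15 min. After 400 uM selenite was added, NADPH fluorescence (Ex 340/Em 450 nm) was followed for 8 min.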
PLK1 PBD block: blocks phosphopeptide binding to human PLK1 polo-box domain; AID 720504; actives 2.8% (n = 360,000); P53350; Potency, µM, for the others: max response, negative = inhibition, actives largely listed as inhibitors; Plk1 PBD binding of FITC phosphopeptide, fluorescence polarization; note: series mostly up to about 57 µM; nearly all actives have a fitted effect of over 65% in size
Target sequence (P53350 whole entry, looked up, the tested form may be a part): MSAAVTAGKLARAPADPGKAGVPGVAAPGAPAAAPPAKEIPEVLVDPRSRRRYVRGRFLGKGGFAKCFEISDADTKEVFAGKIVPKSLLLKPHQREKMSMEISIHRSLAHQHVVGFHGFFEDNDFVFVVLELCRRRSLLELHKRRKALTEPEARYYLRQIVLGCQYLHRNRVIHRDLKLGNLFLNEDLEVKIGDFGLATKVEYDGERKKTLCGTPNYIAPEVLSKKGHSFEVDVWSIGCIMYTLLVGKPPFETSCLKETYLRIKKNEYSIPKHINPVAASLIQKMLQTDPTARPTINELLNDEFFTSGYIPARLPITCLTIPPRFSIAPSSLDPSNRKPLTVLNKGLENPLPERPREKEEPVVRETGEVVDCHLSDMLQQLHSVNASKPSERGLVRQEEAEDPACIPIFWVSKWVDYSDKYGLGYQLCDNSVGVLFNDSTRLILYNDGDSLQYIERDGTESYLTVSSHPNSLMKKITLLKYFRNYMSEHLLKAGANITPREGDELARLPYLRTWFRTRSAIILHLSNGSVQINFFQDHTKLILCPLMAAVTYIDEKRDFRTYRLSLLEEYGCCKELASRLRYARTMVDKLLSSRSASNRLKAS
TrxR1 substrate: is turned over as a substrate by rat TrxR1; O89049; purified TrxR1 substrate turnover, NADPH consumption readout; Potency, µM (highest dose often 114 µM), inactives show at the top dose activity change, negative = substrate turnover; actives 0.01% (n = 390,000); AID 588456; note: nearly all actives have a fitted effect of over 50% in size
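Rat TrxR1, dispensed at 90 nM, was prereduced with 400 uM NADPH (final) for 5 min at ~22 deg C, then incubated with compound 15 min before 400 uM selenite. A first-read NADPH fluorescence drop versus no-compound background flagged substrates.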
IDH1 R132H inh: inhibitors of human mutant IDH1 R132H. O75874. actives 0.093% (n = 390,000). IDH1-R132H enzyme, NADPH consumption, diaphorase/resazurin fluorescence. Potency, µM (series often up to 76.6 µM), for the others: at the top dose activity change, negative = inhibition, hits mostly inhibitors; note: nearly all actives have a fitted effect of over 65% in size
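IDH1-R132H (0.5 ug/mL dispensed) in pH 7.5 Tris buffer was preincubated 30 min with compound, then given a substrate mix of 0.016 mM NADPH and 2 mM alpha-KG for 80 min at room temperature; remaining NADPH was read by diaphorase/resazurin fluorescence.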
VDR inh: blocks the human vitamin D receptor; VDR-SRC2-3 peptide fluorescence polarization, 2 h; AID 504847; Potency, µM, inactives show max response, negative = inhibition, hits mostly inhibitors; P11473; actives 0.93% (n = 400,000)
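Fluorescence polarization assay of small-molecule disruption of VDR binding to coregulator peptide SRC2-3. Compounds and controls pin-transferred, then read after 2 h incubation at ambient room temperature.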
The depositor's hits bear a star; [ ] = remark or other dose. Calls come from the whole dose curve; as a rule, active = well fitted curve in the direction sought with a large enough effect; inconclusive = small, poorly fitted or top-dose-only effect, or another doubt; inactive = no such curve, though single readings can be large; an effect the other way counts as inactive or inconclusive. Unless noted, % is set by controls: 0 for no effect and ±100 for the full control effect; potency is the fitted concentration of half-maximal effect.

COc1cccc(Cn2c(=O)c(-c3ccc(F)cc3)nc3cnc(N(C)C)nc32)c1 was read as Sfp PPTase inh 11% and VDR inh -6%.
`O=C(O)Cc1sc(Nc2ccc(C(=O)O)cc2)nc1-c1ccccc1` gave TrxR1 inh -15%, TrxR1 substrate -6%, IDH1 R132H inh 1% and VDR inh -6%.
Screening Cc1cccc(NC(=O)c2nc(S(C)(=O)=O)ncc2Cl)c1 returned TrxR1 inh 7.1µM*, TrxR1 substrate 11%[57.1 µM], IDH1 R132H inh 7% and VDR inh inconclusive.
`O=C1NC(=S)SC1=Cc1ccccc1Cl` gave TrxR1 inh -32%, PLK1 PBD block 21µM*, TrxR1 substrate -15%, IDH1 R132H inh -6% and VDR inh inconclusive.
For Cc1ccc(NC(/C=C/N(C)C)=C/C(=O)C(F)(F)F)c(C)c1 the results were Sfp PPTase inh 1%, TrxR1 inh inconclusive, PLK1 PBD block 6%, TrxR1 substrate -16%, IDH1 R132H inh -5% and VDR inh -5%.
`CS(=O)(=O)N1CCN(C2C3CC4CC(C3)CC2C4)CC1` (stereo not drawn) gave Sfp PPTase inh 13%, TrxR1 inh 18%, PLK1 PBD block -13%, TrxR1 substrate -4%, IDH1 R132H inh 0% and VDR inh -20%.
`Cc1ccc(S(=O)(=O)NNc2nnc(C)c(=O)[nH]2)cc1` gave Sfp PPTase inh 5.6µM*, TrxR1 inh 3%[57.1 µM], PLK1 PBD block -1%, TrxR1 substrate 2%[57.1 µM], IDH1 R132H inh -12% and VDR inh inconclusive.
For ON=C1c2cc(OCCN3CCCCC3)ccc2-c2ccc(OCCN3CCCCC3)cc21 the results were Sfp PPTase inh -9%, TrxR1 inh 12%[57.1 µM], PLK1 PBD block 19µM*, TrxR1 substrate 6%[57.1 µM], IDH1 R132H inh 11% and VDR inh inconclusive.
Screening COc1ccccc1-c1cc(C(=O)Nc2cc(C)n(Cc3ccc(Cl)cc3)n2)no1 returned Sfp PPTase inh 40µM*, TrxR1 inh -10%, PLK1 PBD block 0%, TrxR1 substrate 17%, IDH1 R132H inh 3% and VDR inh 5%.
CCCCN(C)C(=O)c1ccc(Nc2nc(C(N)COCc3ccccc3)cs2)nc1 (stereo not drawn) was read as PLK1 PBD block 12%.
Screening CC(C)c1ccc(NC(=O)C2CCN(c3ncnc4c3nc3n4CCCCC3)CC2)cc1 returned Sfp PPTase inh -11%, TrxR1 inh 14%[57.1 µM], PLK1 PBD block 30µM*, TrxR1 substrate -12%[57.1 µM], IDH1 R132H inh 5% and VDR inh -21%.
`NC(=O)c1c(N)sc2c1CCC2` gave Sfp PPTase inh 22µM*, TrxR1 inh 50µM*, PLK1 PBD block inconclusive, TrxR1 substrate -6%, IDH1 R132H inh -4% and VDR inh -4%.
Cc1ccc(-c2cc(C(=O)N3CCCCC3)c3ccccc3n2)cc1C was read as Sfp PPTase inh -25%, TrxR1 inh 4%, PLK1 PBD block -8%, TrxR1 substrate 19%, IDH1 R132H inh -9% and VDR inh -9%.
For COc1ccc([C@@H]2CC=C(C(=O)O)[C@H](c3ccc(Cl)cc3)N2S(=O)(=O)c2ccccc2C)cc1 the results were TrxR1 inh 11%, PLK1 PBD block -8%, TrxR1 substrate 8%, IDH1 R132H inh 5% and VDR inh 6%.
Screening O=C(Cn1nnc(-c2ccccc2)n1)N=Nc1c(O)[nH]c2ccccc12 returned Sfp PPTase inh 89µM*, TrxR1 inh -3%[57.1 µM], PLK1 PBD block -4%, TrxR1 substrate -4%[57.1 µM], IDH1 R132H inh 18% and VDR inh 1%.
COc1ccc([C@H]2C[C@H](n3cc(COC(=O)c4ccccc4)nn3)[C@@H](O)CN2Cc2cccs2)cc1 was read as PLK1 PBD block 1% and IDH1 R132H inh -4%.
COc1cc(C(=O)NC(=S)Nc2ccccc2[N+](=O)[O-])cc(OC)c1OC was read as Sfp PPTase inh 79µM*, TrxR1 inh -12%, PLK1 PBD block 21µM*, TrxR1 substrate -6%, IDH1 R132H inh 7% and VDR inh -20%.
CC(Oc1ccc(Cl)cc1Cl)C(=O)NCCCn1ccnc1 (stereo not drawn) was read as Sfp PPTase inh 14%, TrxR1 inh -9%, PLK1 PBD block 24µM*, TrxR1 substrate 4%[57.1 µM], IDH1 R132H inh -1% and VDR inh -12%.
Cc1ccc(Cl)cc1N1CCN(c2ncnc3onc(C)c23)CC1 was read as TrxR1 inh 41%, TrxR1 substrate 5%, IDH1 R132H inh 15% and VDR inh 9%.
Screening O=[N+]([O-])c1cc(-c2nc(-c3ccccc3)no2)ccc1N1CCOCC1 returned TrxR1 inh 7%, TrxR1 substrate 1%, IDH1 R132H inh 6% and VDR inh 8%.
For COc1ccccc1C(c1nnnn1Cc1ccco1)N1CCN(c2cccc(C)c2C)CC1 (stereo not drawn) the results were Sfp PPTase inh 25%, TrxR1 inh -2%, PLK1 PBD block -23%, TrxR1 substrate -5%, IDH1 R132H inh 0% and VDR inh -24%.
Screening COC(=O)/C=C1\SC(=Nc2ccccc2)NC1=O returned Sfp PPTase inh 22%, TrxR1 inh -32%, PLK1 PBD block -6%, TrxR1 substrate -15%, IDH1 R132H inh 0% and VDR inh inconclusive.
Screening O=c1c2c(nc3cc(-c4ccccc4Cl)[nH]n13)CCS2 returned Sfp PPTase inh 22µM*, TrxR1 inh 2%, PLK1 PBD block -19%, TrxR1 substrate -3%, IDH1 R132H inh 0% and VDR inh 11%.
For COc1cccc(-c2cncnc2Nc2ccc(F)cc2)c1 the results were Sfp PPTase inh 79µM* and VDR inh 50µM*.
`Cc1ccc(-c2nc3c4ccccc4[nH]c(=O)n3n2)cc1` gave TrxR1 inh 9%, TrxR1 substrate 2%, IDH1 R132H inh -10% and VDR inh -23%.
Screening O=C1/C(=C/c2cccs2)Cc2ccccc21 returned Sfp PPTase inh 7%, TrxR1 inh 4%, PLK1 PBD block -7%, TrxR1 substrate -1%, IDH1 R132H inh 6% and VDR inh -9%.
COc1ccc(/C=N/Nc2cc(=O)n(C)c(=O)n2C)cc1OC was read as Sfp PPTase inh 89µM*, TrxR1 inh -21%, PLK1 PBD block -6%, TrxR1 substrate -10%, IDH1 R132H inh -1% and VDR inh inconclusive.
CCN(CC)c1ccc(C(=S)N2CCN(c3ccccc3)CC2)cc1 was read as Sfp PPTase inh inconclusive, TrxR1 inh 1%, PLK1 PBD block 13µM*, TrxR1 substrate -6%, IDH1 R132H inh -2% and VDR inh -7%.
`CCCCCCCCCCCC[n+]1ccc(C)c2ccccc21` gave TrxR1 inh inconclusive and TrxR1 substrate -10%.
For CCCCC(=O)OCC(=O)Nc1cccc(S(=O)(=O)NC2=NCCCCC2)c1 the results were Sfp PPTase inh 17%, TrxR1 inh 30%[57.1 µM], PLK1 PBD block 24µM*, TrxR1 substrate 4%[57.1 µM], IDH1 R132H inh -3% and VDR inh -8%.

Assay outcomes from PubChem BioAssay.
